Assay [1] can be described thus: qHTS assay to test for compound auto fluorescence at 535 nm (green) in HEK293 cells (AID 720680). On the technique in general: Quantitative high-throughput screening tests each substance at several concentrations.
Assay [2] in a line: qHTS assay to test for compound auto fluorescence at 460 nm (blue) in HEK293 cell free culture (AID 720681). Summed up: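 Blue fluorescence (Ex 405/Em 460 nm, triamterene-equivalent) was read immediately after pin transfer of compound or DMSO into medium (DMEM, 10% FBS) without cells.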
Assay [3] can be described thus: qHTS assay to test for compound auto fluorescence at 535 nm (green) in HEK293 cell free culture (AID 720682). Summed up:
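Green-channel intensity (Ex/Em 485/535 nm) was recorded from compound-treated wells containing only DMEM with 10% FBS. Fluorescein provided the equivalency standard.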

Assay [4] can be described thus: qHTS assay to test for compound auto fluorescence at 590 nm (red) in HEK293 cell free culture (AID 720683). The method in brief:
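Red-channel autofluorescence of compounds in culture medium (DMEM, 10% FBS), no cells, measured at 540/590 nm. Rose Bengal sodium is the reference fluorophore for equivalence.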

The nature of assay [5]: qHTS assay to test for compound auto fluorescence at 590 nm (red) in HepG2 cell free culture (AID 720684). Summed up:
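Plate contents were MEM with 10% FBS plus test compound or DMSO, no cells. Fluorescence was recorded with 540 nm excitation and 590 nm emission.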

A short description of assay [6]: qHTS assay to test for compound auto fluorescence at 460 nm (blue) in HepG2 cell free culture (AID 720685). The method in brief:
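Compound (23 nL) or DMSO pinned into cell-free MEM with 10% FBS; blue fluorescence read at 405/460 nm excitation/emission, expressed as auto-fluorescence equivalency to triamterene.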

The nature of assay [7]: qHTS assay to test for compound auto fluorescence at 535 nm (green) in HepG2 cell free culture (AID 720686).
Assay [8] can be described thus: qHTS assay to test for compound auto fluorescence at 460 nm (blue) in HepG2 cells (AID 720687). Summed up: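 Blue-channel autofluorescence (Ex/Em 405/460 nm, triamterene-equivalent) was measured after 1 hr compound exposure at 37 C, 5% CO2. Cells were HepG2, plated overnight at 37 C in MEM plus 10% FBS.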
Assay [9] concerns the target Glucocorticoid receptor (Homo sapiens) (UniProt P04150). Kind of assay: qHTS assay to identify small molecule agonists of the glucocorticoid receptor (GR) signaling pathway (AID 720691; active = well fitted activation curve with a large enough effect in the signal ratio in the repeat runs, not every such curve was filed as active; the % refers to the signal ratio; note: potency is the fitted concentration of half-maximal effect). The method in brief:
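qHTS in GR-bla HeLa cells: 4 h settling at 37 C/5% CO2, 18 h compound incubation at 37 C, 2 h LiveBLAzer B/G FRET substrate at room temperature, fluorescence intensity measured.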

A short description of assay [10]: qHTS assay to identify small molecule antagonists of the glucocorticoid receptor (GR) signaling pathway - cell viability counter screen (AID 720693). Note: nearly all actives have a fitted effect of over 55% in size.
The nature of assay [11]: qHTS assay for identifying genotoxic compounds that show differential cytotoxicity against isogenic chicken DT40 cell lines with known DNA damage response pathways - wild type cell line (AID 743012). Note: nearly all actives have a fitted effect of over 60% in size. Note: potency is the fitted concentration of half-maximal effect. Summed up: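 First, wild type DT40 cells were plated at 300 per well and equilibrated about 0.5 h at 37 C/5% CO2. Next, compounds in DMSO were added and exposure lasted 40 h. Finally, CellTiter-Glo was added for 30 min at room temperature and luminescence recorded.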

The nature of assay [12]: qHTS assay for identifying genotoxic compounds that show differential cytotoxicity against isogenic chicken DT40 cell lines with known DNA damage response pathways - Rev3 mutant cell line (AID 743014). Note: nearly all actives have a fitted effect of over 55% in size. Note: potency is the fitted concentration of half-maximal effect.
Assay [13] in a line: qHTS assay for identifying genotoxic compounds that show differential cytotoxicity against isogenic chicken DT40 cell lines with known DNA damage response pathways - Rad54/Ku70 mutant cell line (AID 743015). Note: nearly all actives have a fitted effect of over 60% in size. Note: potency is the fitted concentration of half-maximal effect.
Assay [14] deals with Androgen receptor (Homo sapiens) (UniProt P10275). Briefly: qHTS assay to identify small molecule agonists of the androgen receptor (AR) signaling pathway (AID 743036; active = well fitted activation curve with a large enough effect in the signal ratio in the repeat runs, with a control signal flat, not every such curve was filed as active; the % refers to the signal ratio; note: potency is the fitted concentration of half-maximal effect). The method in brief:
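Cell-based FRET reporter assay: HEK293 line with a UAS-beta-lactamase construct, compounds added in DMSO, 16 h exposure at 37C, then 2 h substrate step at room temperature and fluorescence intensity read.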

Assay [15] has the same target. Briefly: qHTS assay to identify small molecule agonists of the androgen receptor (AR) signaling pathway using the MDA cell line (AID 743040; note: nearly all actives have a fitted effect of over 20% in size; note: potency is the fitted concentration of half-maximal effect). The method in brief: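 After a 5 h incubation at 37C and 0% CO2, MDA-kb2 reporter cells were dosed with compounds in DMSO and kept 16 h under the same conditions. Luciferase activity was then read as luminescence with ONE-Glo.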

For assay [16] the target is unchanged. Briefly: qHTS assay to identify small molecule antagonists of the androgen receptor (AR) signaling pathway using the MDA cell line (AID 743042; note: nearly all actives have a fitted effect of over 55% in size). Summed up:
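Antagonist mode: compounds plus R1881 agonist added to MDA-kb2 AR-luc cells, incubated 16 h at 37C. Luciferase reporter luminescence quantified, with multiplexed CellTiter-Fluor readout for cell viability.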

Assay [17] is described as follows: qHTS assay to identify small molecule antagonists of the thyroid receptor (TR) signaling pathway - cell viability counter screen (AID 743064). Note: nearly all actives have a fitted effect of over 50% in size. Note: potency is the fitted concentration of half-maximal effect. The method in brief: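 In rat pituitary GH3.TRE-Luc reporter cells co-exposed to compound and 1 nM T3 for 23.5 h, cytotoxicity was assessed with CellTiter-Fluor in the same wells, read by fluorescence.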
The nature of assay [18]: qHTS assay to identify small molecule antagonists of the androgen receptor (AR) signaling pathway - cell viability counter screen (AID 743033; note: nearly all actives have a fitted effect of over 45% in size).
A short description of assay [19]: qHTS assay to identify small molecule antagonists of the androgen receptor (AR) signaling pathway using the MDA cell line - cell viability counter screen (AID 743041; note: nearly all actives have a fitted effect of over 45% in size). The method in brief:
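R1881-driven MDA-kb2 AR-luc cells, 3,000/well, were dosed with library compounds for 16 h; cell health came from CellTiter-Fluor fluorescence in the reporter wells.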

Values joined by “and” are separate entries in the source; they are usually repeats but may differ in a detail not shown here. Equal values may be shown once. Unmarked numbers belong to inactive results. Inconclusive results are not listed. Active and inactive are the calls of the source. Unless noted, calls come from the whole dose curve; as a rule, active = well fitted curve in the direction sought with a large enough effect in the repeat runs; inconclusive = weak or mixed curves; inactive = no such curve, though single readings can be large; an effect the other way counts as inactive or inconclusive.
% is set by controls: 0 for no effect and ±100 for the full control effect.

Sequence of Androgen receptor (Homo sapiens) (P10275 whole entry, looked up): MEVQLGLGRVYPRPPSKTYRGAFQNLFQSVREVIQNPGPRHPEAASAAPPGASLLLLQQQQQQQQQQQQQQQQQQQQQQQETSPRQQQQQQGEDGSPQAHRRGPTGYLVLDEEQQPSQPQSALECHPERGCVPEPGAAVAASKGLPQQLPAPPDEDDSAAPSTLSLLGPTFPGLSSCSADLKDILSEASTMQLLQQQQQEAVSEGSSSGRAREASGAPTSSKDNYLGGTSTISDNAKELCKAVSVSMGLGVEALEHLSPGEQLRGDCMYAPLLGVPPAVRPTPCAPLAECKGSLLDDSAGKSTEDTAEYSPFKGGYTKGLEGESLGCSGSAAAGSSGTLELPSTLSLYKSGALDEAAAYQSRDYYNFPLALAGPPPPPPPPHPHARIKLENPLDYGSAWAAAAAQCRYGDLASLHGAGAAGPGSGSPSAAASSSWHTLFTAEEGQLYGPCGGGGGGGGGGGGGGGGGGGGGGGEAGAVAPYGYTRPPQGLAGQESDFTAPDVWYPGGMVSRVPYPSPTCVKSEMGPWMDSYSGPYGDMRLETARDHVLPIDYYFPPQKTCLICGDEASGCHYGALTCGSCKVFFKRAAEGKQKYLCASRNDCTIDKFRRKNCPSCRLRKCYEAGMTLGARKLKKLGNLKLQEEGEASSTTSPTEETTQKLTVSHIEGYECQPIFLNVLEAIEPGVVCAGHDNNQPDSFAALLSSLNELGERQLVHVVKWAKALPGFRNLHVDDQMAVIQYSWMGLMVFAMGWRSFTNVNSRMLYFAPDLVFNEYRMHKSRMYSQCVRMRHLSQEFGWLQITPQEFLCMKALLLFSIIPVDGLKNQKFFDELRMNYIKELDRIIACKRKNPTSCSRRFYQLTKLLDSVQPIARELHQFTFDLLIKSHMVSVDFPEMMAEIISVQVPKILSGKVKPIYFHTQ
Sequence of Glucocorticoid receptor (Homo sapiens) (P04150 whole entry, looked up): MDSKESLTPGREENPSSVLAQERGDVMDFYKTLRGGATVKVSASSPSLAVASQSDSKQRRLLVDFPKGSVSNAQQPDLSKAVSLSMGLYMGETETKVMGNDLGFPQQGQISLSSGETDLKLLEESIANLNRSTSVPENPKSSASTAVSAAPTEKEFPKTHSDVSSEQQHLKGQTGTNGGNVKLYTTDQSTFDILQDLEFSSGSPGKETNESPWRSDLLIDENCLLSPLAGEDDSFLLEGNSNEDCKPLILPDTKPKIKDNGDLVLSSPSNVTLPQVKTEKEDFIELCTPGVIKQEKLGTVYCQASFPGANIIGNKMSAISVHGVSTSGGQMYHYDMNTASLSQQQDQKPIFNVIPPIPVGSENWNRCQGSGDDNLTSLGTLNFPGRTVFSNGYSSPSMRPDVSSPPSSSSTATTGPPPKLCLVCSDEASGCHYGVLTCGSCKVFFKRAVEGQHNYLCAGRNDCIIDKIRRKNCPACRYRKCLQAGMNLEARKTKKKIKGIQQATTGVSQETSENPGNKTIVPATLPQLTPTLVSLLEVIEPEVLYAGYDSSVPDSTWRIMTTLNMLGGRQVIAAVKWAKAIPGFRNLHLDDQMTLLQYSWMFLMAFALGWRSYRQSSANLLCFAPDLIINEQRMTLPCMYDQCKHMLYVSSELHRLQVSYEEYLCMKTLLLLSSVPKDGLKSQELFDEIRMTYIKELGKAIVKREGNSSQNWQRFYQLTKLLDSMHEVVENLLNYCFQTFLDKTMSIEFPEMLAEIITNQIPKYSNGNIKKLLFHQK

For the compound `C=CCOC(=O)/C=C\C(=O)OCC=C`, the compound was classed as inactive in assay [1], in [3], in assay [4], in assay [5] and in [7]. The Potency entry in [2], in [6], in [8], in [9], in assay [10] and in [11] was “inactive” in each case. The Potency entry in [12], in [13], in [14], in assay [15], in assay [16] and in assay [17] was “inactive” in each case.
In the case of `CCCC(=O)O[C@]1(C(=O)COC(=O)CC)CC[C@H]2[C@@H]3CCC4=CC(=O)CC[C@]4(C)[C@H]3[C@@H](O)C[C@@]21C`, the call in assay [1], in [3], in assay [4], in assay [5] and in assay [7] was inactive. Besides, the Potency entry in [2], in [6], in [8], in assay [10], in [11] and in [12] was “inactive” each time. For the same compound, the Potency entry in [13], in [18], in [19], in assay [16] and in assay [17] was “inactive” in each case. In addition, the Potency is 301 nM (active) in assay [9], 23.9 nM (active) in assay [14] and 119 nM (active) in assay [15].
Turning to `CCOC(=O)c1ccccc1OC`, the result in assay [1], in assay [3], in assay [4], in assay [5] and in assay [7] was inactive. The Potency entry in assay [2], in assay [6], in assay [8], in assay [10], in [11] and in assay [13] was “inactive” throughout. Also, the Potency result in [18] and in assay [19] was “inactive” throughout.
For `CN1CCN(CCCN2c3ccccc3Sc3ccc(S(=O)(=O)N(C)C)cc32)CC1`, the fluorescence, % of fluorescein in assay [1] was 0.046% [at 18.6 µM]. Besides, the fluorescence, % of fluorescent control in assay [2] is 0.0966% [at 18.6 µM]; in [4], 0.122% [at 18.6 µM]; in assay [6] it was 0.208% [at 18.6 µM]; in assay [8], 0.123% [at 18.6 µM]. In addition, in assay [3], the activity change was 0.0013% [at 18.6 µM]. The fluorescence, % of Rose Bengal in assay [5] was 0.748% [at 18.6 µM]. Moreover, the fluorescence, % of fluorescein control in [7] is 0.0675% [at 18.6 µM]. The Potency result in [9], in assay [10], in [12] and in [19] was “inactive” throughout. The Potency in assay [17] is 14.3 µM (active).
For `COc1ccc(C(=O)c2cccc(O)c2)c(OC)c1`, the call in assay [1], in assay [3], in assay [4], in assay [5] and in [7] was inactive. Moreover, the Potency result in assay [2], in assay [6], in [8], in assay [9], in [10] and in assay [11] was “inactive” in each case. Besides, the Potency result in assay [18], in [15], in [16] and in assay [17] was “inactive” in each case.
For `CC(=O)Oc1ccc2c(c1)CC[C@@H]1[C@@H]2CC[C@]2(C)[C@@H](O)CC[C@@H]12`, the compound was classed as inactive in assay [1], in assay [3], in assay [4], in assay [5] and in assay [7]. Besides, the Potency entry in assay [2], in [6], in assay [8], in assay [10], in [18] and in assay [19] was “inactive” in each case. Moreover, the Potency was 29.8 µM (active) in assay [11], 26.6 µM (active) in [12], 23.7 µM (active) in [13] and 26.6 µM (active) in assay [17].
For the compound `O=C(CCCCCCC(=O)Nc1ccccc1)NO`, the call in [1], in assay [3], in assay [4], in assay [5] and in assay [7] was inactive. Besides, the Potency entry in assay [2], in [6], in assay [8], in assay [10] and in assay [19] was “inactive” throughout. The Potency is 1.06 µM (active) in assay [11]; 531 nM (active) and 841 nM (active) in assay [12]; 1.5 µM (active) in assay [13]; 3.35 µM (active) and 2.11 µM (active) in assay [17].

(Values after PubChem BioAssay (Tox21).)
